Unmarked numbers belong to inactive results.
test system: Vero E6 infected with SARS-CoV-2; assay: inhibition of SARS-CoV-2 cytopathic effect; higher = more antiviral protection, active = above 15; conditions: 8.33 nM; 48 h

Row | SMILES | inhibition of SARS-CoV-2 cytopathic effect
1 | COc1nccc(-c2c(-c3ccc(F)cc3)ncn2[C@H]2CC[C@H](O)CC2)n1 | 6.4%
2 | C[C@]12C/C(=C/O)C(=O)C[C@@H]1CC[C@@H]1[C@@H]2CC[C@@]2(C)[C@H]1CC[C@]2(C)O [Oxymetholone] | 0.02%
3 | Cc1cc(C)c2c(N)c(C(=O)NCc3ccc(Cl)cc3)sc2n1 | -1.88%
4 | Cc1[nH]cnc1CN1CCc2c(c3ccccc3n2C)C1=O [alosetron] | -3.23%
5 | CN(C/C=C/C#CC(C)(C)C)Cc1cccc2ccccc12 [terbinafine] | 2.3%
6 | C[S+]([O-])c1ccc(-c2nc(-c3ccc(F)cc3)c(-c3ccncc3)[nH]2)cc1 (stereo not given) | 1.29%
7 | CCCCOc1ccc(C(=O)CCN2CCCCC2)cc1 [dyclonine] | 3.66%
8 | COc1cc2c(cc1OC)[C@@H]1Cc3ccc(OC)c(OC)c3CN1CC2 [rotundine] | -2.68%
9 | OCCNCCCOc1cccc(Cl)c1Cl | 0.45%
10 | NCCCCN(Cc1nc2ccccc2[nH]1)[C@H]1CCCc2cccnc21 | -1.96%
11 | O=C(O)C1(C(=O)O)CCC1.[NH2-].[NH2-].[Pt+2] [carboplatin] | 3.65%
12 | Cc1ccc(O)c([C@H](CCN(C(C)C)C(C)C)c2ccccc2)c1 [tolterodine] | 1.62%
13 | O=C(O)CNC(=O)c1ccccc1I [2-iodohippuric-acid] | 2.66%
14 | C[C@@H](NC(=O)c1ncnc(N)c1Cl)c1ncc(C(=O)Nc2cc(C(F)(F)F)c(Cl)cn2)s1 | 6.23%
15 | C[C@@H](CN(C)C)CN1c2ccccc2Sc2ccccc21 (racemic) [alimemazine] | -3.15%
16 | CC1=C(CC(=O)O)c2cc(F)ccc2/C1=C\c1ccc([S+](C)[O-])cc1 (stereo not given) [sulindac] | -2.82%
17 | NCCNCCNCCN [trientine] | 2.23%
18 | Oc1c(I)cc(Cl)c2cccnc12 [clioquinol] | -6.61%
19 | O=C(NNC(=O)c1ccc(CNS(=O)(=O)c2ccc(F)c(Cl)c2)cc1)c1ccccc1 | -1.3%
20 | CC1=C(/C=C/C(C)=C/C=C/C(C)=C/CO)C(C)(C)CCC1 [retinol] | 0.39%

Row | SMILES | inhibition of SARS-CoV-2 cytopathic effect
21 | CN(C)CCC(c1ccc(Br)cc1)c1ccccn1 (stereo not given) [brompheniramine] | 3.77%
22 | COc1ccc(-c2c(C)c(C(=O)NN3CCCCC3)nn2-c2ccc(Cl)cc2Cl)cc1 | -1.23%
23 | CN(C[C@@H]1COCCO1)S(=O)(=O)Nc1ccc2ccc3ncc(-c4cnn(C)c4)cc3c(=O)c2c1 | 1.08%
24 | OCCNC1CCCc2c1[nH]c1ccc(-c3ccccc3)cc21 (stereo not given) [casin] | 3%
25 | CCCCCCCN(CC)CCC[C@@H](O)c1ccc(NS(C)(=O)=O)cc1 (racemic) [ibutilide] | -2.14%
26 | NCCCCN [putrescine] | 3.44%
27 | C=CC(=O)Nc1cccc(C)c1Nc1ncc2cc(-c3c(Cl)c(OC)cc(OC)c3Cl)ccc2n1 | -0.88%
28 | CN1C[C@@H](NS(=O)(=O)N(C)C)C[C@@H]2c3cccc4c3c(cn4C)C[C@H]21 [mesulergine] | 0.79%
29 | CCn1cc(C(=O)O)c(=O)c2cnc(N3CCCC3)nc21 [piromidic-acid] | 1.01%
30 | O=S(=O)(/N=C/c1c(O)ccc2ccccc12)c1cccs1 | 2.5%
31 | NS(=O)(=O)Cc1noc2ccccc12 [zonisamide] | -3.86%
32 | CN(C(=O)Cc1ccccc1)[C@H](CN1CCCC1)c1ccccc1 | -0.14%
33 | CC(=O)NCCCOc1ccc(C(=O)N2CCC(N3C(=O)CCc4ccccc43)CC2)cc1 | -2.2%
34 | O=[N+]([O-])c1cncn1CCN1CCOCC1 [nimorazole] | -0.32%
35 | C=CCc1ccc(O)c(-c2cc(CC=C)ccc2O)c1 [magnolol] | 1.55%
36 | c1ccc2sc(SNC3CCCCC3)nc2c1 [N-cyclohexyl-2-benzothiazolesulfenamide] | 0.54%
37 | CCC[C@@H]1C[C@@H](C(=O)N[C@@H]([C@H]2O[C@H](SC)[C@H](O)[C@@H](O)[C@H]2O)[C@H](C)Cl)N(C)C1 | -0.55%
38 | CC(C)Oc1ccc(-c2nn([C@@H](C)c3oc4ccc(F)cc4c(=O)c3-c3cccc(F)c3)c3ncnc(N)c23)cc1F | 2.74%
39 | CC(C)[C@@H](C)/C=C/[C@@H](C)[C@H]1CC[C@H]2/C(=C/C=C3\C[C@@H](O)CC[C@@H]3C)CCC[C@]12C [dihydrotachysterol] | 0.52%
40 | C=Cc1c(C)c2cc3nc(c(CC(=O)O)c4[n-]c(cc5nc(cc1[n-]2)C(C)=C5CC)c(C)c4C(=O)O)[C@@H](CCC(=O)O)[C@@H]3C.[Cu+2] [chlorophyllin-copper] | 2.9%

— the supplement of paper PMC13380429
